USP30 block – inhibitors of human USP30 deubiquitinase. purified USP30, Ub-rhodamine cleavage fluorescence. inhibition, % at 25 µM. 5.3% of 47,000 active
OTUD3 block – human OTUD3 deubiquitinase inhibition. 0.7% of 47,000 active. purified OTUD3, Ub-rhodamine fluorescence, 2 h. Q5T2D3. inhibition, % at 25 µM. AID 1645858
Target sequence (Q5T2D3 whole entry, looked up): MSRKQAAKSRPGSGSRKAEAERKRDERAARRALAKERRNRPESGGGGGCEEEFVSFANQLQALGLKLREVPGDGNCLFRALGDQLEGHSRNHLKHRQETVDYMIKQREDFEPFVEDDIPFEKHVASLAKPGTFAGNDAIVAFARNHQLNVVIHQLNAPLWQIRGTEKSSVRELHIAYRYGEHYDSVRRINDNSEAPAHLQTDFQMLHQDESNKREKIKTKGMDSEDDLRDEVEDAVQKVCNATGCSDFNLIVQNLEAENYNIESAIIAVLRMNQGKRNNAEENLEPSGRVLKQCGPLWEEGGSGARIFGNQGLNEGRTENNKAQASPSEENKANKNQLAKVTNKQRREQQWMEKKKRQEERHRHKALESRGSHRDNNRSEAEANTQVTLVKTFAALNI
USP17 block – blocks human USP17 ubiquitin-rhodamine cleavage; purified USP17, Ub-rhodamine cleavage fluorescence, 3 h; inhibition, % at 50 µM; AID 1645855; 6.5% of 47,000 active; A8MUK1
USP28 inh – human USP28 deubiquitinase inhibition | purified USP28, Ub-rhodamine cleavage fluorescence, 30 min | 3% of 47,000 active | inhibition, % at 25 µM | Q96RU2
* = called active by the depositor; · = not tested or not shown. Hits are enriched below; roughly 12% of the tested compounds scored in any of these assays. Rule as the data show it: active = inhibition above about 30%; inactive = the rest.

SMILES	USP30 block	OTUD3 block	USP17 block	USP28 inh
COc1cccc(C(=O)Nc2cc3c4c(c2)CC(=O)N4CCC3)c1	-18.3	-13.3	16.8	33.0*
COc1ccc(CCNC(=O)c2ccc3c(c2)N(Cc2cc(C)ccc2C)C(=O)c2ccccc2S3(=O)=O)cc1OC	-6.6	-5.3	-0.4	0.1
O=C(C1CCCCC1)N(CC1CCCO1)c1nc(-c2ccccc2)cs1 (stereo not drawn)	-6.9	1.0	-17.0	-3.1
O=C(NCc1ccc(F)cc1)Nc1cccc2ccccc12	39.6*	18.6	40.3*	17.1
Cc1ccc(C(=O)Nc2c(C(=O)N3CCN(c4cccc(C)c4)CC3)[nH]c3ccccc23)cc1	-351.9	-49.5	-79.6	-46.4
Cc1cc(CN2CCC(c3cc4c(ncn4C)c(N4CCOCC4)n3)CC2)no1	12.1	21.2	-7.9	5.6
COc1cccc(C(=O)CN2C(=O)c3ccccc3OC(c3ccccc3)C2=O)c1 (stereo not drawn)	11.9	9.4	15.3	22.2
CCOc1cc(-c2noc(-c3ccccc3)n2)ccc1OCC(=O)Nc1ncccc1C	31.5*	12.3	37.8*	7.3
COc1ccc2c(c1)C=C(C(=O)Nc1ccc(-n3cnnn3)cc1)C=CO2	32.8*	17.3	39.2*	24.3
Cc1nn(-c2ccccc2)c2[nH]c(=O)c(CNC(C)c3cccs3)cc12 (stereo not drawn)	11.2	6.6	15.1	0.1
CCOCCn1ccc2c(OCC(=O)Nc3ccc4c(c3)OCCO4)cccc2c1=O	84.2*	6.5	66.0*	44.4*
COc1cccc(NC(=O)Cn2c(=O)cc(-c3ccccc3)c3c(C)nn(-c4ccccc4)c32)c1	11.2	16.2	12.7	1.5
COc1cc(NC(=O)C(c2ccccc2)c2ccccc2)c(OC)cc1NC(=O)c1ccccc1	-8.0	-0.8	-0.4	1.5
COc1cccc(NC(=O)Nc2ccc(CCc3nc4ccccc4[nH]3)cc2)c1	8.3	-4.0	41.9*	66.2*
CC(C)n1ncc2c(C(=O)NCCc3ccc(Cl)cc3)cc(C3CC3)nc21	-88.4	-6.3	-27.1	38.5*
Cc1cccc(OCc2nnc(SCC(=O)Nc3cccc(F)c3C)o2)c1	24.9	1.8	0.5	43.6*
O=C(CC(c1cccc(F)c1)n1cccc1)Nc1ccc2c(c1)OCCO2 (stereo not drawn)	0.9	-2.3	1.8	1.0
O=C(NCc1ccncc1)C1CCN(c2cncnc2N2CCCCC2)CC1	-42.2	-13.5	-12.2	51.5*
CCCC(=O)N1CCC2(CC1)NC(=O)N(CCc1ccccc1)C2=O	-0.9	-5.9	4.0	-1.1
C=C1CCC2[C@](C)(CCC[C@]2(C)C(=O)OC)[C@H]1CCc1ccoc1CNC(CCSC)C(=O)O (stereo partly drawn)	-60.0	-7.7	28.1	-15.1
O=C(CSc1cn(Cc2ccccc2)c2ccccc12)Nc1ccc2c(c1)OCCO2	47.8*	21.2	·	59.8*
COC(=O)c1cn(CC(=O)NCCOc2ccc(Cl)cc2)c2ccccc12	44.4*	14.7	26.7	12.7
COc1ccccc1N1CCN(C(=O)CCn2c(=O)[nH]c3ccccc3c2=O)CC1	-11.4	-2.0	-3.4	-5.6
O=C(Cn1c(=O)n(-c2ccccc2)c(=O)c2cc(-c3ccccc3)sc21)c1ccccc1	-3.9	0.8	11.8	-5.5
O=C(CN1CCc2ccccc21)N1CCN(S(=O)(=O)c2ccc(Cl)cc2)CC1	-32.8	-11.5	13.9	2.2
SMILES	USP30 block	OTUD3 block	USP17 block	USP28 inh
COc1ccc(N(C)S(=O)(=O)c2cccc(C(=O)OCC(=O)N(Cc3ccccc3)C(C)C)c2)cc1	30.3*	21.7	13.9	12.6
COc1cccc(C(=O)Nc2ccccc2C(=O)NCCc2ccccc2)c1	49.3*	9.5	29.2	12.7
O=S(=O)(c1ccc(Br)cc1)N1CCN=C1N1CCCCC1	4.6	15.9	7.9	15.5
O=C(COc1ccc2c3c(c(=O)oc2c1)CCCC3)NCC(=O)N1CC[C@@]2(O)CCCC[C@H]2C1	27.3	10.2	5.2	10.6
COCCN1[C@H]2CCN(C(=O)Nc3ccccc3)CC[C@@H]2Oc2ccccc2S1(=O)=O	-12.0	-8.9	-19.3	-8.0
CSc1[nH]c(-c2ccccc2)cc1C(C)=O	1.7	9.1	-0.3	3.5
CC(=O)c1ccc(N2C(=O)N(CC(=O)c3ccc(Cl)cc3)c3ccccc3S2(=O)=O)cc1	3.8	1.0	-0.5	6.2
CCC(=O)Nc1ccc(-n2cnc(C(=O)NC3CCCCCC3)c2)nc1	0.3	0.3	-2.7	-0.6
O=C1C(NS(=O)(=O)Cc2cc(F)cc(F)c2)CCN1c1ccccc1 (stereo not drawn)	-12.6	0.8	46.7*	18.0
CN(C)S(=O)(=O)c1ccc(C(=O)Nc2c(C#N)oc3ccccc23)cc1	25.5	11.0	50.8*	27.4
Cn1cncc1C(=O)N[C@@H]1C[C@@H](Oc2cccc(F)c2)[C@H](O)[C@H]1N1CCOCC1	24.8	14.7	4.4	11.1
CC1(C)CC(=O)C2=C(C1)Nc1ccccc1N(C(=O)C(F)(F)F)C2c1cccs1 (stereo not drawn)	-37.5	3.0	64.1*	9.9
Cc1cc(NC(=O)c2nnn(-c3ccccc3Cl)c2C)no1	14.0	12.1	2.2	85.8*
COc1cc(CCC(=O)N(C)C(c2ccccc2)c2ccccc2)cc(OC)c1OC	0.1	0.0	4.8	3.6
COc1ccc(S(=O)(=O)N2CCc3nc4ccccc4n3CC2)cc1	53.8*	0.2	56.6*	-10.8
COC(C)(C)/C=C/c1cc(O)ccc1O	-124.5	-38.5	-60.6	-37.0
O=c1c2ccccc2nc(CSc2nc3ccc4[nH]snc4c3n2)n1-c1ccccc1	37.5*	22.8	51.4*	51.0*
O=C(O)c1nccnc1C(=O)N1CCc2ccccc2C1	7.7	21.6	77.7*	46.5*
Cc1cc(C)cc(-n2c(-c3ccccc3)cn3c4c(=O)n(C)c(=O)n(C)c4nc23)c1	7.3	-2.9	0.0	-4.7
COc1ccc2nc(C(=O)NCc3ccc(F)cc3)cn2n1	8.8	6.2	12.0	5.6
O=C(CSc1nnc(C2CC2)n1Cc1ccccc1)Nc1ccc(N2CCCC2=O)cc1	28.6	6.8	44.0*	16.4
Cc1cc(N2CCN(C)CC2)nc(N2CCN(C(=O)c3cccc(Cl)c3)CC2)n1	10.6	15.1	3.1	13.9
